Measurements reported in PubChem BioAssay AID1458 (National Center for Advancing Translational Sciences (NCATS), 2008).
Out of some 210,000 compounds screened, about 5,900 (2.8%) were called active. Roughly 5% stayed inconclusive and do not appear here. This is one part of a sample in which actives are shown more often than they occur. Unmarked numbers belong to inactive results. Calls come from the whole dose curve; as a rule, active = well fitted activation curve with a large enough effect; inconclusive = small, poorly fitted or top-dose-only effect; inactive = no such curve, though single readings can be large or run the other way.

assay: qHTS Assay for Enhancers of SMN2 Splice Variant Expression; conditions: HEK293 SMN2-luciferase splicing reporter, luminescence, 30-36 h; series mostly up to 46.1 µM; activity change, positive = activation: at the top concentration; note: nearly all actives have a fitted effect of over 55% in size; for activity change, positive = activation: % of control where 0% means no effect
Method in brief: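 HEK293 cells carry an SMN2 […]–luciferase reporter in which exon 7 inclusion puts luciferase in frame. Cells were plated 10-12 h before compound addition, then incubated 30-36 h at 37C. ONE-Glo luminescence was read; sodium butyrate at 4.5 mM final served as control.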
Potency is the fitted concentration of half-maximal effect.

Compound | Potency | activity change, positive = activation
Cc1ccc(-n2nc(CO)c(C(=O)NCCc3ccccc3)n2)cc1 |  | -5.5%
CCC(=O)Nc1sc(C(=O)Nc2ccccc2)c(C)c1C(=O)OC | 3.55 µM (active) | 
Nc1ncc(-c2cc3ccccc3oc2=O)s1 | 15.8 µM (active) | 
Cc1ccc(C)c(N2CCN(C(=O)CCc3c(C)nc4c(c3C)c(=O)n(C)c(=O)n4C)CC2)c1 |  | 4.7%
CCc1nonc1NC(=O)c1oc2ccc(Cl)cc2c1C |  | 13.4%
CCc1cc2c(cc3c(=O)n(CC(=O)NCCc4ccc(OC)c(OC)c4)ncn32)s1 |  | -1.71%
CC(=O)Nc1ccccc1NC(=O)c1cc(C)cc(C)c1 |  | -2.07%
Cc1ccc(-c2nc3ccccc3[nH]2)cc1NC(=O)c1sc2ccccc2c1Cl |  | -58.7%
COc1ccc(-c2nc3c(c4c2C[C@H](c2ccccc2)OC4)CN(S(=O)(=O)c2c(C)noc2C)CC3)c(C)c1 |  | -6.74% [at 9.22 µM]
Cc1ccc(Cn2ccc(NC(=O)c3cc(C(C)C)on3)n2)cc1 |  | 6.87%
Cc1occc1C(=O)Nc1nnc(C2CCCCC2)s1 |  | 11.1%
Cc1ccc(Cl)cc1N(C)C(=O)Cn1nc(Cc2cccnc2)c2ccccc2c1=O |  | -1.29%
O=C(Nc1nnc(Cc2ccccc2)s1)c1cnccn1 |  | 22.7%
CCOc1ccccc1N(C)C(=O)c1cc2c(s1)-c1ccccc1OC2 |  | -13.3%
Nc1nnc(SCC(=O)Nc2ccc3nc(SCC(=O)Nc4ccccc4)sc3c2)s1 |  | -3.96%
Cc1nc2nc(NCc3cccc(Br)c3)[nH]n2c(=O)c1Cc1ccccc1 |  | 0.373%
Cc1ccc(-n2c(=O)c3cccnc3n2CC(=O)NCc2ccc(F)cc2)cc1C |  | -1.87%
COc1cc(OC)cc(-c2nc3nc(C)c(CCC(=O)Nc4ccccc4)c(C)n3n2)c1 |  | -8.35%
Cc1c(NC(=O)c2cc(=O)c3ccccc3o2)c(=O)n(-c2ccccc2)n1C |  | -4.74%
COc1cc(OC)cc(-c2nc(=S)n3ccsc3n2)c1 |  | 3.14%
c1ccc2sc(NN=C3CCCC3)nc2c1 | 3.16 µM (active) | 
CC1=C(C(=O)OCC(C)C)C(c2ccc(OCc3ccccc3)cc2)N2C(=O)CCSC2=N1 (stereo not given) |  | -4.32%
COc1ccccc1Nc1nc(N)nc(N)c1S(=O)(=O)c1ccccc1 |  | 10.2%

Compound | Potency | activity change, positive = activation
O=c1c(-c2ccccc2)coc2cc(O)ccc12 | 22.4 µM (active) | 
CCOc1ccc(Nc2c(S(=O)(=O)c3ccccc3)cnc3ccccc23)cc1 |  | -35.9%
O=C(Nc1nnc(C2CC2)s1)c1ccccn1 | 2.82 µM (active) | 
COc1ccc2oc(-c3cccc(NC(=O)CSc4ccc(Cl)cc4)c3)nc2c1 | 8.91 µM (active) | 
CCOC(=O)c1cc2c(=O)n3ccccc3nc2n(CC2CCCO2)c1=NC(=O)c1ccccc1Br (stereo not given) |  | 3.82%
N#C/C(=C\c1ccccc1F)c1nc2ccccc2c(=O)[nH]1 |  | -1.96%
CS(=O)(=O)c1sc2nc(-c3ccccc3)cc(-c3ccccc3)c2c1N |  | 2.34%
CCOC(=O)c1cc(NC(=O)c2ccc(F)cc2)c(=O)n2c1oc1ccccc12 |  | 6.19%
COCn1c(COc2ccccc2)nc2ccccc21 | 12.6 µM (active) | 
Cc1n[nH]c(C)c1S(=O)(=O)N1CCCC(C(=O)Nc2ccc(Br)cc2)C1 (stereo not given) |  | -57.6%
CC(C)NC(=O)c1nn(-c2ccccc2F)nc1CO |  | -25.4%
Cc1noc(NS(=O)(=O)c2ccc(N/C=C/C(=O)c3ccccc3)cc2)c1C |  | 20.6%
COc1ccc(C(CC(=O)c2ccccc2)S(=O)(=O)c2ccccc2)cc1 (stereo not given) | 12.6 µM (active) | 
NC(=O)CSc1nc2c(oc3ccccc32)c(=O)n1Cc1ccccc1 |  | -5.05%
Cc1cccc(N2CCN(c3c(CN4CCCC4)c(=O)oc4ccccc34)CC2)c1C |  | -9.24%
COc1ccc(-c2cn3cccnc3n2)cc1 | 12.6 µM (active) | 
COC(=O)Cn1cc(C(=O)c2cccs2)c2ccccc21 |  | 8.54%
Cn1c2ccccc2c(=O)c2c(=O)n(Cc3ccco3)c(COc3ccccc3)nc21 | 35.5 µM (active) | 
Cc1nc(C)c(-c2csc(NCCc3ccccc3)n2)s1 |  | -52.2%
Cc1ccc(N/N=C2\COC(C)(C)CC2=O)cc1 | 11.2 µM (active) | 
Cc1ccc(NC(=O)c2sccc2C)cc1[N+](=O)[O-] | 14.1 µM (active) | 
O=C(c1cc(-c2ccc(F)cc2)on1)N1CCN(c2ccc(F)cc2)CC1 |  | 3.16%
Cc1ccc(CNC(=O)CCNS(=O)(=O)c2ccc3c(c2)oc(=O)n3C)cc1 |  | -6.56%

Compound | Potency | activity change, positive = activation
CCOc1ccc2oc(=O)cc(CN3CCN(C(=O)c4ccc(F)cc4)CC3)c2c1 |  | -15.9%
O=C(c1cccs1)C1C(c2ccc(Br)cc2)NC(=S)NC1(O)C(F)(F)F (stereo not given) | 12.6 µM (active) | 
O=C(COc1ccc(Cl)cc1)Nc1ccc(-c2nc3cc(Cl)ccc3o2)c(O)c1 |  | 21.9%
Nc1ccccc1N | 11.2 µM (active) | 
COc1ccc(/C=N/Nc2nc3ccccc3c(=O)[nH]2)cc1 | 12.6 µM (active) | 
Cc1nn(C)cc1C(=O)NNC(=S)Nc1ccc(Cl)cc1 |  | 8.55%
COc1ccc(/C=C/c2nc(C#N)c(NCc3ccc(F)cc3)o2)cc1OC |  | 4.34%
Cc1ccc(C)c(Cn2c(CCCNC(=O)C3CCCCC3)nc3ccccc32)c1 |  | -1.77%
CCCCN1C(=O)c2[nH]nc(-c3ccccc3O)c2C1c1cccc(OCc2ccccc2)c1 (stereo not given) |  | -11.7%
Cc1cc(C)c(-c2n[nH]c3c2C(c2ccccc2F)N(CCO)C3=O)c(O)c1 (stereo not given) |  | 7.88%
Nc1nc(NCCCN2CCOCC2)nc(Nc2ccccc2)c1[N+](=O)[O-] |  | 12.2%
CC(C)C12CN3CC(C(C)C)(CN(C1)C3c1ccc(OCc3ccccc3)cc1)C2=O (stereo not given) |  | 1.12%
Cc1nonc1NC(=O)CSc1nc2ccccc2cc1C#N |  | -0.417%
OCCNc1nc2ccccc2[nH]1 |  | -20.5%
O=C(Nc1cc(N2CCOCC2)ncn1)NC1(C(F)(F)F)Oc2ccc(Cl)cc2O1 (stereo not given) | 20 µM (active) | 
COc1ccc(CCNC(=O)CCCn2c(=O)c3ccccc3n(Cc3ccc(C)cc3)c2=O)cc1OC |  | -6.14%
COc1ccc(C(=O)Nc2cccnc2)cc1C(=O)Nc1cccnc1 |  | -8.52%
CCOC(=O)c1c(C)[nH]c(C2=NNC(=NC(C)COC)SC2)c1C (stereo not given) | 3.16 µM (active) | 
Cc1ccc(C)c(Cn2c(C(=O)O)c(CNCc3cccs3)c3ccccc32)c1 |  | -7.69%
CCc1nn(CC(=O)N2CCN(c3cc(C)ccc3C)CC2)c(=O)c2cc3occc3n12 |  | 2.38%
CCOC(=O)c1cn(Cc2cccc(C)c2)nn1 |  | 0.18%
COc1cccc(-c2nc(S(=O)(=O)c3ccc(C)cc3)c(NCc3ccccc3)o2)c1 |  | 14.4%
NS(=O)(=O)c1cc(C(=O)NCCOc2ccccc2)c(Cl)cc1Cl |  | 5.16%

Compound | Potency | activity change, positive = activation
Cc1ccc(-c2noc(CSc3nnc(-c4cccs4)n3C)n2)cc1 |  | -21.9%
CSCc1ccc(C(=O)Nc2cc(C)cc(C)c2)cc1 | 12.6 µM (active) | 
O=C(CCOc1ccccc1)NCc1ccccc1 |  | -5.69%
CCOc1ccc(N(CC)C(=O)c2cc3c(=O)oc4ccccc4c3s2)cc1 |  | 8.87%
CCc1nn(CC(=O)N2CCN(c3cccc(C(F)(F)F)c3)CC2)c(=O)c2cc3occc3n12 |  | 7.08%
COc1cccc(NC(=O)CCNS(=O)(=O)c2ccc3c(c2)oc(=O)n3C)c1 |  | -7.42%
N#Cc1nc(/C=C/c2ccc(F)cc2)oc1NCc1ccc(F)cc1 |  | 1.53%
CCOCCCNC(=O)c1cn(CC)c2ccc(S(=O)(=O)N3CCc4ccccc4C3)cc2c1=O |  | -7.64%
O=C(Nc1ccc(Cl)cn1)c1cnn2cccnc12 | 11.2 µM (active) | 
COc1ccccc1C(=O)Nc1c(C(=O)N(C)Cc2ccccc2)sc2nc(C)c(Cl)c(C)c12 |  | -27.4%
CCOc1ccc(CNC(=O)C2CCN(c3nnc(-n4cccc4CNc4ccc(C)cc4)s3)CC2)cc1OC |  | -9.08%
CC(C)CNC(=S)Nc1ccc(F)cc1 |  | 26.9%
CCOc1ccc(C(=O)c2cn(Cc3ccc(F)cc3)c3ccc(F)cc3c2=O)cc1 |  | -2.97%
Cn1nnc2cc(C(=O)NCCC3=CCCCC3)ccc21 | 11.2 µM (active) | 
Cn1c(=O)c2c(-c3ccccc3Br)n(Cc3ccccc3)cc2n(C)c1=O |  | -0.398%
COc1ccc(/C=C(\C#N)C(=O)ONC2=NCCCCC2)cc1 |  | -13.8%
COc1cccc(CNC(=O)Cn2ncn3c(cc4ccccc43)c2=O)c1 |  | 5.36%
O=C(Nc1ccc(-c2nnc(-c3ccccc3)o2)cc1)C1CCCO1 (stereo not given) | 3.55 µM (active) | 
CCc1ccc(NC2Nc3cc(C)nn3S2)cc1 (stereo not given) | 11.2 µM (active) | 
CCOc1ccccc1NC(=O)CSc1ncc(S(=O)(=O)c2ccc(C(C)(C)C)cc2)c(=O)[nH]1 |  | 2.47%
Cn1c(=O)n(Cc2ccco2)c(=N)c2c3c(sc21)CCCC3 |  | -0.885%
COc1ccc(/C=C/C(=O)Nc2cccnc2)cc1OC |  | 14.8%
CCOc1ccccc1NC(=O)c1ccc2c(c1)CCN2S(=O)(=O)c1ccc(C)cc1 |  | 3.85%

Compound | Potency | activity change, positive = activation
COc1ccccc1CNC(=O)c1ccc(SC)cc1OC |  | 2.66%
C[N+](C)(C)CCNC(=O)c1c(O)c2c([nH]c1=O)CCCC2 |  | 1.37%
Cc1ccccc1C(=O)Nc1ccc(N2CCCCCC2)cc1 | 12.6 µM (active) | 
CCOC(=O)c1c(NC(=O)CCl)sc(C(=O)N(CC)CC)c1C |  | -9%
COc1cccc(CNC(=O)c2ccc3c(c2)N(Cc2ccc(C(F)(F)F)cc2)C(=O)c2ccccc2S3)c1OC |  | 1.81%
COCCNC(=O)CSc1nc(-c2ccccc2)[nH]c1-c1ccc(C)cc1 |  | -1.93%
COCCNc1ncnc2ccc(-c3ccccc3CN(C)C)cc12 |  | 5.05%
COc1ccc(-c2cc(NCc3ccc(F)cc3)n3cnnc3n2)cc1 |  | -6.89%
Cc1ccc(C(=O)CSc2nc3ccccc3c(=O)n2N)o1 | 15.8 µM (active) | 
CC(C)(C)NC(=O)Cn1cnc2cc([N+](=O)[O-])ccc2c1=O |  | -7.49%
Cc1cccc(NC(=O)C2CCCN2S(=O)(=O)c2cccc3nsnc23)c1C (stereo not given) |  | -4.32%
Cc1occc1C(=O)Nc1nnc(-c2ccncc2)s1 |  | 33.1%
Cc1cc(-c2n[nH]c(=S)n2/N=C/C(Br)=C/c2ccccc2)n[nH]1 |  | -19.9%
O=c1cc(CSc2ccc(Cl)cc2)nc(N2CCOCC2)[nH]1 |  | 2.6%
Cn1c(=O)nc2n(-c3ccc(Br)cc3)c3cccc(Cl)c3cc-2c1=O |  | 9.55%
O=C(OCc1nnc(-c2ccccc2)o1)c1ccc2c(c1)C(=O)N(CCc1ccccc1)C2=O |  | 27.8%
CCOC(=O)c1ccc(NC(=O)CC2C(=O)N(c3ccccc3)C(=O)N2Cc2cccs2)cc1 (stereo not given) |  | 10.9%
O=C1C(C=NCC2CCCO2)=C(O)c2ccccc21 (stereo not given) | 11.2 µM (active) | 
O=C(c1cc(-c2cccs2)on1)N1CCCCC1 | 14.1 µM (active) | 
CCc1nn(CCCC(=O)NCc2ccccc2OC)c(=O)c2cc3occc3n12 |  | 1.11%
O=C1CCN(C(=S)NCCc2ccccc2)CC1 |  | -4.5%
CCSc1nnc(NC(=O)c2ccc(C)cc2)s1 | 14.1 µM (active) | 
COc1cccc(C(=O)Nc2nc3ccc(S(C)(=O)=O)cc3s2)c1 |  | 18%
